Experimental data from PubChem BioAssay (EPA / NIEHS).
Activity calls are given as the source filed them. Rule for the calls: active = hit-call score of the fitted dose curve at least 0.9, where 1 is the maximum; inactive = score below 0.9.

Key:
[1] = ATG_CRE_CIS: Attagene CIS-FACTORIAL HepG2 Assay for human cAMP Responsive Element (CRE) binding protein 3 (AID 2282926); details: HepG2 CRE cis-reporter, Attagene multiplexed mRNA; actives raise or lower the signal
Summary of the method: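 Assay format: transient reporter transfection of HepG2, 24 h treatment, total RNA isolation with DNase I step. Reporter abundance read by fluorescence after PCR and capillary separation; DMSO-normalised gain or loss fitting.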

[2] = target: CCAAT/enhancer-binding protein beta (Homo sapiens) (UniProt P17676); assay: ATG_C_EBP_CIS: Attagene CIS-FACTORIAL HepG2 Assay for human CCAAT/Enhancer Binding Protein (C/EBP) beta (AID 2282927); details: HepG2 Attagene cis-factorial transcription factor reporter; actives raise or lower the signal
Summary of the method: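 Transiently transfected HepG2 (MRTU library, endogenous TF-driven promoters); 24 h dosing; total RNA → oligo(dT) RT → PCR → 6-FAM primer extension → HpaI digest → CE; fit bidirectionally vs DMSO.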

[3] = ATG_CMV_CIS: Attagene CIS-FACTORIAL HepG2 Assay for human CMV (Internal Marker) (AID 2282928); details: HepG2 CMV promoter reporter, transcription factor profiling; actives raise or lower the signal;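 note: endpoint acts as a background internal control marker rather than a target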
Summary of the method: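 Fluorescence intensity of RT-PCR-derived reporter fragments, resolved by capillary electrophoresis, gives the signal. HepG2 liver cells bearing transfected cis-element reporters were treated 24 h; activity in either direction was fit relative to DMSO-treated controls.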

[4] = ATG_DR4_LXR_CIS: Attagene CIS-FACTORIAL HepG2 Assay for human Liver X Receptor (LXR), DR4 submotif (AID 2282929); details: HepG2 Attagene DR4 cis-reporter, mRNA transcription; actives raise or lower the signal
Summary of the method: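 The endpoint is DR4-element-driven reporter transcripts after 24 h chemical exposure of transfected HepG2 cells. These were measured via RT-PCR and capillary electrophoresis, and gain or loss of signal was fitted relative to DMSO controls.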

[5] = target: Aryl hydrocarbon receptor (Homo sapiens) (UniProt P35869); assay: ATG_Ahr_CIS: Attagene CIS-FACTORIAL HepG2 Assay for human Aryl Hydrocarbon Receptor (Ahr) (AID 2282930); details: HepG2 AhR cis-factorial reporter transcription; actives raise or lower the signal
Summary of the method: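 Read-out: reporter mRNA quantified by RT-PCR with fluorescent primer extension and capillary electrophoresis. Human HepG2 liver cells carried transfected cis-promoter reporter units and were exposed to chemical for 24 h; gain or loss fitted relative to DMSO.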

[6] = ATG_AP_1_CIS: Attagene CIS-FACTORIAL HepG2 Assay for human Activator Protein 1 (AP-1) (AID 2282931); details: HepG2 Attagene cis-factorial AP-1 reporter mRNA; actives raise or lower the signal
Summary of the method: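 Readout is reporter transcript level from endogenous transcription factor activity, quantified by RT-PCR with fluorescent primer extension and capillary electrophoresis. Transiently transfected HepG2 cells, 24 h exposure. Curves fitted both directions versus DMSO.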

[7] = ATG_AP_2_CIS: Attagene CIS-FACTORIAL HepG2 Assay for human Activator Protein 2 (AP-2) (AID 2282932); details: HepG2 AP-2 cis-reporter, Attagene transcription factor profiling; actives raise or lower the signal
Summary of the method: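 Liver-derived HepG2 line, cis-reporter system measuring endogenous factors; 24 h dosing; reporter mRNA detected by fluorescent RT-PCR and capillary electrophoresis.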

[8] = ATG_BRE_CIS: Attagene CIS-FACTORIAL HepG2 Assay for human Bone Morphogenetic Protein (BMP) Response Element (BRE) (AID 2282933); details: HepG2 BMP response element reporter, Attagene transcription factor profiling; actives raise or lower the signal
Summary of the method: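 Endogenous transcription factor activity read in transiently transfected HepG2 cells after 24 h chemical exposure. Bidirectional curve fitting against DMSO; readout is reporter transcript level by RT-PCR with capillary electrophoresis of labelled products.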

[9] = target: Retinoic acid receptor alpha (Homo sapiens) (UniProt P10276); assay: ATG_DR5_RAR_CIS: Attagene CIS-FACTORIAL HepG2 Assay for human Retinoic Acid Receptor Alpha (RARE), DR5 submotif (AID 2282934); details: HepG2 Attagene cis-factorial RARE DR5 reporter, mRNA; actives raise or lower the signal
Summary of the method: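 Read-out: DR5-driven reporter transcript measured by RT-PCR, 6-FAM primer extension, HpaI digest and capillary electrophoresis. Human HepG2 liver cells carry transiently transfected cis-element reporter constructs; dosing lasts 24 h. Gain or loss of signal fitted against DMSO baseline.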

[10] = target: Transcription factor E2F1 (Homo sapiens) (UniProt Q01094); assay: ATG_E2F_CIS: Attagene CIS-FACTORIAL HepG2 Assay for human E2F Transcription Factor 1 (AID 2282935); details: HepG2 Attagene cis-reporter, E2F reporter RNA transcripts; actives raise or lower the signal
Summary of the method: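 Liver-derived HepG2 cells expressing transfected promoter-driven reporter units received test chemical for 24 hours. Signal gains or losses were fitted bidirectionally against DMSO.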

[11] = ATG_E_Box_CIS: Attagene CIS-FACTORIAL HepG2 Assay for human Enhancer Box (E-box) (AID 2282936); details: HepG2 E-box cis-reporter transcription, actives raise or lower the signal
Summary of the method: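 In this cell-based setup, HepG2 cells bearing transfected promoter-driven reporter units were exposed to chemicals for 24 h; reporter transcripts were amplified, 6-FAM-labelled, cut with HpaI and sized by capillary electrophoresis.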

[12] = ATG_M_61_CIS: Attagene CIS-FACTORIAL HepG2 Assay for M61 Transcription Factor (Internal Marker) (AID 2282937); details: HepG2 Attagene CIS-FACTORIAL M61 internal marker reporter; actives raise or lower the signal
Summary of the method: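 Readout is reporter mRNA by RT-PCR, fluorescent primer extension and capillary electrophoresis, with gain or loss fitted relative to DMSO. Transfected HepG2 cells carrying endogenous-TF-driven cis reporters were exposed to chemicals for 24 hours.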

[13] = ATG_EGR_CIS: Attagene CIS-FACTORIAL HepG2 Assay for human Early Growth Response 1 (EGR1) (AID 2282938); details: HepG2 Attagene CIS-FACTORIAL EGR reporter mRNA; actives raise or lower the signal
Summary of the method: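 After 24 h compound exposure, RNA from reporter-transfected HepG2 cells was reverse-transcribed, PCR-amplified, fluorescently labelled and resolved by capillary electrophoresis. EGR1 reporter transcript changes, up or down, were fitted against DMSO, reflecting endogenous transcription-factor activity.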

[14] = ATG_M_19_CIS: Attagene CIS-FACTORIAL HepG2 Assay for M19 Transcription Factor (Internal Marker) (AID 2282939); details: HepG2 Attagene CIS-FACTORIAL M19 internal marker reporter; actives raise or lower the signal
Summary of the method: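 Internal marker readout, fitted in both directions against DMSO, from HepG2 cells carrying transfected cis-element reporter constructs; RT-PCR and capillary electrophoresis of reporter mRNA after 24 h exposure.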

[15] = ATG_ERE_CIS: Attagene CIS-FACTORIAL HepG2 Assay for Estrogen Response Element (ERE) (AID 2282940); details: HepG2 ERE cis-reporter, Attagene RNA transcript; actives raise or lower the signal
Summary of the method: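 After 24 h compound treatment, RNA from transfected HepG2 cells was reverse-transcribed, reporter cDNA PCR-amplified, FAM-labelled, HpaI-cut and resolved by capillary electrophoresis. ERE-driven cis reporter transcripts reflect endogenous factors; gain or loss scored against DMSO.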

[16] = ATG_Ets_CIS: Attagene CIS-FACTORIAL HepG2 Assay for human Erythroblast Transformation Specific (ETS) (AID 2282941); details: HepG2 ETS cis-reporter transcription, actives raise or lower the signal
Summary of the method: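 Multiplexed reporter transcript profiling: HepG2, 24 h treatment, total RNA to cDNA, PCR, 6-FAM labelling, HpaI cut, capillary electrophoresis. Gain- or loss-of-signal fitted against DMSO.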

[17] = target: Hepatocyte nuclear factor 3-beta (Homo sapiens) (UniProt Q9Y261); assay: ATG_FoxA2_CIS: Attagene CIS-FACTORIAL HepG2 Assay for human Forkhead box A2 (FOXA2) (AID 2282942); details: HepG2 cis-reporter transcription factor activity, 24 h; actives raise or lower the signal
Summary of the method: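 Endogenous transcription factor activity is captured via cis-element-driven reporter transcripts in transfected HepG2. Total RNA taken at 24 h post-dosing; labelled RT-PCR products resolved by capillary electrophoresis. Gain or loss fitted versus DMSO.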

[18] = ATG_FoxO_CIS: Attagene CIS-FACTORIAL HepG2 Assay for human Forkhead box O (FoxO) (AID 2282943); details: HepG2 Attagene cis-reporter, FoxO element, mRNA; actives raise or lower the signal
Summary of the method: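 Read-out: fluorescence of 6-FAM-labelled reporter cDNA fragments resolved by capillary electrophoresis. Transiently transfected HepG2 cells were dosed for 24 h; activity fitted in both directions relative to DMSO controls.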

[19] = ATG_GATA_CIS: Attagene CIS-FACTORIAL HepG2 Assay for human GATA Binding Protein (AID 2282944); details: HepG2 GATA cis-element reporter, Attagene multiplex mRNA; actives raise or lower the signal
Summary of the method: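 Reporter transcripts from a GATA cis-regulated unit, among multiplexed reporters in transfected HepG2 cells, were measured by RT-PCR with capillary electrophoresis after 24 h dosing. Induction or loss scored relative to DMSO.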

[20] = ATG_GLI_CIS: Attagene CIS-FACTORIAL HepG2 Assay for human Zinc Finger Protein GLI1 (AID 2282945); details: HepG2, Attagene cis-factorial reporter mRNA, GLI element; actives raise or lower the signal
Summary of the method: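 Transiently transfected HepG2 cells report endogenous transcription factor activity via cis-element-driven reporter units. After 24 h compound exposure, reporter mRNA was measured by RT-PCR with capillary electrophoresis; bidirectional fitting against DMSO baseline.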

Measured: AC50

Chain of Aryl hydrocarbon receptor (Homo sapiens) (P35869 whole entry, looked up): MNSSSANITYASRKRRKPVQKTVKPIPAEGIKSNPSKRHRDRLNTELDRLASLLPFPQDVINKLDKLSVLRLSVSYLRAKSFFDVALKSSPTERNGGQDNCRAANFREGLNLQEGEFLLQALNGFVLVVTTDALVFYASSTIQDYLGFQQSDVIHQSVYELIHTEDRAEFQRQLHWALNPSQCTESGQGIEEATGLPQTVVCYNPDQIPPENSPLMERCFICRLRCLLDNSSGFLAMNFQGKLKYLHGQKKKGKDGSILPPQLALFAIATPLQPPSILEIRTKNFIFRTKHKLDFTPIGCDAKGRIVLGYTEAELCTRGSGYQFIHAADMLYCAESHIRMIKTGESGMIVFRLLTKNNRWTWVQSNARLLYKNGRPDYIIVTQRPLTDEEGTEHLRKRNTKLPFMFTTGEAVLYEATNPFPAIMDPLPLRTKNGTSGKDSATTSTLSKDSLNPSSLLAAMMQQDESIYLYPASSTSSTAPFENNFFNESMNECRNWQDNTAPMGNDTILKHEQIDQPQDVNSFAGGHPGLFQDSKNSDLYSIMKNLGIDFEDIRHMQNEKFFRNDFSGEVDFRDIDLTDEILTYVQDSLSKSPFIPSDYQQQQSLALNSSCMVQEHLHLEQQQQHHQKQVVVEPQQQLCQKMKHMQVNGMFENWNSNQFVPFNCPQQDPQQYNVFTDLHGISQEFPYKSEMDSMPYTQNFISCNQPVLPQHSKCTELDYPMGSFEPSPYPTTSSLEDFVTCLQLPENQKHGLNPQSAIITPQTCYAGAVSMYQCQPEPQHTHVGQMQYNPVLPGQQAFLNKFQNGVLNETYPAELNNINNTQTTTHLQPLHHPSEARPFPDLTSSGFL
Chain of Hepatocyte nuclear factor 3-beta (Homo sapiens) (Q9Y261 whole entry, looked up): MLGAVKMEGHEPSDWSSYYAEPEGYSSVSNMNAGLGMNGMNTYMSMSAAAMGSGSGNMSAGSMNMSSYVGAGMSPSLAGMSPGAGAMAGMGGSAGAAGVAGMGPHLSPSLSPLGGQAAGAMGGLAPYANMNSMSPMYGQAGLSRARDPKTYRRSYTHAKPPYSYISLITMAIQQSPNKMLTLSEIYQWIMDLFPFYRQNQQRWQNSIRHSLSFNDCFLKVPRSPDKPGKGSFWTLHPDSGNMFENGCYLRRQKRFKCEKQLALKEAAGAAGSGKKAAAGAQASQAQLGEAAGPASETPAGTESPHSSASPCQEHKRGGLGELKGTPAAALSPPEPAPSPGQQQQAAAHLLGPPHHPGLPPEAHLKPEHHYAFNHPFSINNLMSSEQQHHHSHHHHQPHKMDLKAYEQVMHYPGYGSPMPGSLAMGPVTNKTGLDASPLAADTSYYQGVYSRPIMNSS
Chain of Transcription factor E2F1 (Homo sapiens) (Q01094 whole entry, looked up): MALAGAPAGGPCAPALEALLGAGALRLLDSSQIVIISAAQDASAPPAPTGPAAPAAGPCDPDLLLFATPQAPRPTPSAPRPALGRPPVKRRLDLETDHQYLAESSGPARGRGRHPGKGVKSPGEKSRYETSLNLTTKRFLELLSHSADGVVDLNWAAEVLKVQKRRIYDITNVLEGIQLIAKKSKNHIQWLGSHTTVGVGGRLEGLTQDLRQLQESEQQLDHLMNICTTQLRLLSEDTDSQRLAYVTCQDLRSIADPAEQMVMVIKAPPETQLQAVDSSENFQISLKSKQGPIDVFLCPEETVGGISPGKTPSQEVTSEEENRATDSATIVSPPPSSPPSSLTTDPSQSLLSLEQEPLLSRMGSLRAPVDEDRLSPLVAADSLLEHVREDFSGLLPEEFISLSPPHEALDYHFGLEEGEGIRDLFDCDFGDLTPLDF
Chain of Retinoic acid receptor alpha (Homo sapiens) (P10276 whole entry, looked up): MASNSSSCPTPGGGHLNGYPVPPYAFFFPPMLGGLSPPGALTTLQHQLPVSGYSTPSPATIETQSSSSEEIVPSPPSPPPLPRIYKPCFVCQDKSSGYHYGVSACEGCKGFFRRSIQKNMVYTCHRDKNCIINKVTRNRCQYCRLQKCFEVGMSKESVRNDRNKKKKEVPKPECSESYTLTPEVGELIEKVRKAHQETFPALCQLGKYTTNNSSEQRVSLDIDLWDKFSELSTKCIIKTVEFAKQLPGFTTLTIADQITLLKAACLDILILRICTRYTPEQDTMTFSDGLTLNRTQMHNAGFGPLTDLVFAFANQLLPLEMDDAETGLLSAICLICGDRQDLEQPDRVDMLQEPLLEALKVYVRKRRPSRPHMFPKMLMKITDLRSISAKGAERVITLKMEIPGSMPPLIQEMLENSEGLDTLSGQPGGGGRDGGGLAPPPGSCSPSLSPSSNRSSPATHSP
Chain of CCAAT/enhancer-binding protein beta (Homo sapiens) (P17676 whole entry, looked up): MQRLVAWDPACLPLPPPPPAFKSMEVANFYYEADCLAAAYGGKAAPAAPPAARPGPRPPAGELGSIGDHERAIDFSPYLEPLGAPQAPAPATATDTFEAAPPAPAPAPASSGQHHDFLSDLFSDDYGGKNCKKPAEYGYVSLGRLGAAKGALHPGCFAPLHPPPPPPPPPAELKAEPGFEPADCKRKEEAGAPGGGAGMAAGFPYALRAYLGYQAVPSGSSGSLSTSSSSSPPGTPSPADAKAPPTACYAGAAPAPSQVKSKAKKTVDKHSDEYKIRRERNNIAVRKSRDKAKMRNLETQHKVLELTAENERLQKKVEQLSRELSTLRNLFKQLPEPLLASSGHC

OCCc1ccncc1
inactive: all assays above

O=C1CCCCCCCCCCCCCCCO1
active: [3] 72.9 µM | [4] 63.2 µM | [5] 61.9 µM
inactive: all other assays above

O=C1CCCN1CCO
inactive: all assays above

COc1ccc(NC(C)=O)cc1N
active: [5] 50.4 µM
inactive: all other assays above

O=C(O)CCCCCCCCCC(=O)O
active: [15] 22 µM
inactive: all other assays above

CC(=O)CC(N)=O
inactive: all assays above

COc1ccc(C(Cl)=C(c2ccc(OC)cc2)c2ccc(OC)cc2)cc1
active: [11] 21.8 µM
inactive: all other assays above

CC(C)CC(O)Cc1ccccc1 (stereo not given)
inactive: all assays above

c1ccc(CNCc2ccccc2)cc1
inactive: all assays above

Cc1cccc(N(C)C(=S)Oc2ccc3ccccc3c2)c1
active: [15] 25.3 µM
inactive: all other assays above

Nc1ncn([C@@H]2O[C@H](CO)[C@@H](O)[C@H]2O)c(=O)n1
active: [1] 9.4 µM | [2] 15.4 µM | [11] 27.5 µM | [16] 39.5 µM
inactive: all other assays above

S=C(NC1CCCCC1)NC1CCCCC1
inactive: all assays above

Cn1c([N+](=O)[O-])cnc1COC(N)=O
inactive: all assays above
